Assay results reported in PubChem BioAssay (NCI).
About 79,000 compounds went through this panel and 15% of them were active in at least one assay; those are over-represented in the sample as a whole. Calls of active or inactive are those of the source. Cut-off read from the data, not from the text of the source: active = growth inhibition above about 70%; inactive = the rest.

Key:
[1] = NCI Yeast Anticancer Drug Screen. Data for the rad50 strain (AID 155);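 note: 0% = growth of vehicle-only cultures of the same strain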; conditions: S. cerevisiae rad50 strain growth inhibition; at 50.0 µM; active compounds read high
Procedure, shortened: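 Growth of the mutant yeast was measured after compound exposure and referenced to vehicle-treated cultures.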

[2] = NCI Yeast Anticancer Drug Screen. Data for the mec2-1 strain (AID 157); conditions: S. cerevisiae mec2-1 strain, at 50.0 µM, active compounds read high
Procedure, shortened: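 Growth inhibition is read against vehicle-treated controls after compound exposure of the mec2-1 yeast strain, which is defective in DNA damage repair or cell cycle control.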

[3] = NCI Yeast Anticancer Drug Screen. Data for the sgs1 mgt1 strain (AID 161);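 note: 0% = growth of cultures given vehicle only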; conditions: S. cerevisiae sgs1 mgt1 strain, at 50.0 µM, active compounds read high
Procedure, shortened: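 Yeast cells carrying a defined DNA-repair defect were exposed to test compounds. Growth inhibition was measured relative to vehicle-treated controls.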

[4] = NCI Yeast Anticancer Drug Screen. Data for the cln2 rad14 strain (AID 165);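 note: 0% = growth equal to vehicle treated cultures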; conditions: S. cerevisiae cln2 rad14 strain, at 50.0 µM, active compounds read high
Procedure, shortened: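 Growth inhibition, relative to vehicle-treated controls, is the read-out. The test organism is a yeast strain with defined genetic alterations, cln2 rad14.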

[5] = NCI Yeast Anticancer Drug Screen. Data for the bub3 strain (AID 167); conditions: S. cerevisiae bub3 mutant strain, at 50.0 µM, active compounds read high
Procedure, shortened: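 Whole-cell yeast assay. The mutant strain was incubated with compounds, and growth inhibition was determined by comparison with vehicle-treated cells.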

[6] = NCI Yeast Anticancer Drug Screen. Data for the mlh1 rad18 strain (AID 175); conditions: S. cerevisiae mlh1 rad18 strain growth inhibition; at 50.0 µM; active compounds read high
Procedure, shortened: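 Cells of a genetically altered yeast strain, deficient in DNA damage repair, were treated with compound. Their growth was then compared with that of vehicle-treated cultures to give inhibition.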

Measured: growth inhibition

CN(C)c1ccc(/C=C/[N+](=O)[O-])cc1
inactive: [1] -3% | [2] -17.4% | [3] 12.4% | [4] -15.7% | [5] 0.6% | [6] -3.25%

O=C(CS(=O)(=O)O)Nc1ccccc1
inactive: [1] 36.8% | [2] 11.9% | [3] 27.9% | [4] 14.7% | [5] 17.1% | [6] 22.2%

O=c1c2cc(Br)ccc2[nH]c(=S)n1-c1ccc(Br)cc1
inactive: [1] 9.95% | [2] -7.2% | [3] 15.2% | [4] 18% | [5] 35.5% | [6] 12.2%

COC1=CC(=Nc2ccc(N(CCCl)CCCl)cc2)C=CC1=O
inactive: [1] 17.6% | [2] 26.8% | [3] 14.3% | [4] 11.4% | [5] 15.1% | [6] 28.6%

CCCCCCNC(=O)CCl
inactive: [1] 6.5% | [2] -9.85% | [3] 15.3% | [4] -14.6% | [5] 7.45% | [6] -9.15%

CC(C)OP(=O)(CP(=O)(OC(C)C)OC(C)C)OC(C)C.[CH3][Sn]([Br])([Br])[Br]
inactive: [1] -27.4% | [2] -23.6% | [3] -32.5% | [4] 6.7% | [5] -19.1% | [6] -23%

O=C1NC(=O)C2(CCc3ccc(N(CCCl)CCCl)cc32)N1 (centres undefined)
inactive: [1] 14.1% | [2] -19.5% | [3] -4.75% | [4] 11.9% | [5] -16.6% | [6] 11.1%

COP(=O)(Cc1ccccc1)OC
inactive: [1] -1% | [2] 5.15% | [3] -0.95% | [4] -43.1% | [5] 2.3% | [6] -11.8%

CC(C)(C)C1=CC(=C(P(=O)(O)O)P(=O)(O)O)C=C(C(C)(C)C)C1=O
inactive: [1] -32.6% | [2] -12.7% | [3] -49.5% | [4] -21.9% | [5] -47.8% | [6] -34.5%
